The panel holds about 79,000 compounds, 15% with a hit somewhere; the sample as a whole holds those more often. A number with no mark means an inactive call. Active and inactive are the calls of the source. Cut-off read from the data, not from the text of the source: active = growth inhibition above about 70%; inactive = the rest.
Experiment: NCI Yeast Anticancer Drug Screen. Data for the rad14 strain (AID 159);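 note: 0% = growth of vehicle-treated control cultures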
Settings: S. cerevisiae rad14 strain growth inhibition; at 3.7 µM; active compounds read high
Summary of the method: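 Test compounds were applied to a repair-deficient yeast strain. Its growth was then compared with that of cultures given vehicle alone, and inhibition was expressed relative to those controls.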

| SMILES | growth inhibition |
| --- | --- |
| S=C(S)NN1CCOCC1 | 36% |
| COc1cc2c3c(cccc3c1)C(=O)N(CCN(C)C)C2=O | -18% |
| COC(=O)C1=C(C)NC(C)=C(C(=O)OCCCN2CCC(c3ccccc3)(c3ccccc3)CC2)C1c1cccc([N+](=O)[O-])c1 (stereo not given) | 76% (active) |
| c1ccc2c(c1)Oc1cccc3cccc-2c13 | 6% |
| CN(C)CCOc1ccc2c(c1)C/C(=C/c1ncc([N+](=O)[O-])n1C)C2=O | 51% |
| Cc1ccc(CCC2=CCCc3c2ccc2ccccc32)cc1 | -4% |
| CNC(=O)OCc1c(COC(=O)NC)c(-c2ccc(Cl)c(Cl)c2)n2c1CCC2 | -36% |
| Clc1ccccc1C1OC1c1ccccc1Cl (stereo not given) | -46% |
| O=[N+]([O-])c1cc(CCl)ccc1CCl | 13% |
| O=C1C=CC(=O)c2c(O)c(Nc3ccc(OC(F)(F)F)cc3)c(Cl)c(O)c21 | 4% |
| S=c1[nH]nc(Nc2ccc(Cl)cc2)s1 | 1% |
| Cn1ccnc1Oc1ccc(Cl)cc1 | 4% |
| BrCc1cccc2ccc3cccc(CBr)c3c12 | -2% |
| O=C1c2ccccc2-c2nc3ccccc3nc21 | -39% |
| CCCCCCCCCCCCCCCCCCNC | -16% |
| Oc1ccc(NCn2c(=S)sc3ccccc32)cc1 | -8% |
| O=C1C2CC[C@@H]3C(=O)C(Cl)(Cl)[C@@H]3CCC2C1(Cl)Cl (stereo not given in full) | 3% |
| CC[n+]1ccc2c(C)c3[nH]c4ccc(O)cc4c3c(C)c2c1 | -10% |
| Cc1ccc(-n2cc(-c3ccc(Cl)cc3)c(C#N)c2N)cc1 | 1% |
| CC(=O)[O][Bi]([c]1ccccc1)[c]1ccccc1 | 35% |

| SMILES | growth inhibition |
| --- | --- |
| CC1=C(SCCO)C(=O)c2ccccc2C1=O | 3% |
| C/C(=N\O)C1CC2C=C(C#N)C1N(Cc1ccccc1)C2 (stereo not given) | -1% |
| CC(Br)C(=O)c1ccc2cc(Br)c3ccccc3c2c1 (stereo not given) | -1% |
| Nc1nc(-c2cccnc2)cc(-c2cc(-c3cccnc3)nc(N)n2)n1 | 2% |
| CC(C)=CC(=O)O[C@@H]1CC(C)(C)CC2C3=CCC4[C@]56CC[C@](O)(OC5)C(C)(C)C6CC[C@@]4(C)C3(C)CC[C@]21C(=O)O (stereo not given in full) | 2% |
| CCC(C)COC(=O)c1ccc(N=Cc2ccc(C=Nc3ccc(C(=O)OCC(C)CC)cc3)cc2)cc1 (stereo not given) | 1% |
| Oc1cccc2c(Cl)ccnc12 | 99% (active) |
| O=C(O)c1cccc(-c2c3ccc(=O)cc-3oc3cc(O)ccc23)c1 | -20% |
| CN(CCc1ccccn1)c1ccc2c(c1)Cc1ccccc1-2 | 10% |
| Cc1cc(S(=O)(=O)/N=C(/NN)NNc2cccc(C(F)(F)F)n2)c(S)cc1Cl | -1% |
| O=C1C2C(C(=O)N1c1ccc(OCc3ccccc3)cc1)C1c3ccccc3C2C2CCCCN21 (stereo not given) | 3% |
| Nc1ccccc1CC(O)C(=O)O (stereo not given) | 6% |
| O=C(O)C1CCCCC1c1c2ccc(=O)c(O)c-2oc2c(O)c(O)ccc12 (stereo not given) | -7% |
| Cc1ccc2ccc(O)cc2c1 | -20% |
| O=C1C(=O)c2ccccc2C=C1[N+](=O)[O-] | 17% |
| COC(=O)c1ccc(NCC2=CC(=O)C=CC2=O)cc1O | 61% |
| C(CCSC1=NCCN1)CSC1=NCCN1 (tested in a mixture with another compound) | 27% |
| N#Cc1c(N)[nH]c2ccc(Sc3ccccc3)cc12 | 4% |
| CCNc1nnc(CSc2nc(-c3ccccc3)c(-c3ccccc3)[nH]2)s1 | -4% |
| CC[C@@]1(O)C(=O)OCc2c1cc1n(c2=O)Cc2cc3c(N)cccc3nc2-1 | -29% |
